This note sets out measurements from the supplement of paper PMC8975748.

Counter-ions that a name gives are not always drawn.

The test system of the assay is Saccharomyces cerevisiae BY4741 SeMeCo community. In words: z-score of subpopulation abundance vs DMSO median, subpopulation auxotrophic for HLU; higher = larger share of this subpopulation than in DMSO controls. The settings on record: 10 µM; 24 h; SM minimal medium; subpopulation (auxotrophy): HLU. On the procedure: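 Fluorescent four-plasmid SeMeCo (self-establishing metabolically cooperating S. cerevisiae BY4741 community; plasmids pH-mRuby2, pL-mWasabi, pU-eCFP, pM-TagRFP657) was grown 24 h in minimal SM medium with each Selleck FDA-approved drug at 10 µM in 384-well plates. Cells were fixed and imaged by high-content confocal microscopy. For each auxotrophic subpopulation (and the prototroph), a z-score gives the deviation from the DMSO vehicle-control population median.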
For `CCCCN1CCCC[C@H]1C(=O)Nc1c(C)cccc1C` [Levobupivacaine HCl], the “z-score of subpopulation abundance” value is -0.48.

Regarding `OC(CCN1CCCCC1)(c1ccccc1)C1CCCCC1` (stereo not given) [Trihexyphenidyl hydrochloride], the “z-score of subpopulation abundance” value is -0.09.

Take `CC(=O)NC[C@H]1CN(c2ccc(N3CCOCC3)c(F)c2)C(=O)O1` [Linezolid]: the “z-score of subpopulation abundance” value is 0.07.

`O=C(O[C@H]1CN2CCC1CC2)N1CCc2ccccc2[C@@H]1c1ccccc1` [Solifenacin succinate]: the “z-score of subpopulation abundance” value is 0.46.

On to `N[C@H]1CONC1=O` [L-Cycloserine], for which the “z-score of subpopulation abundance” value was determined as 4.59.

For the compound `Nc1ccc2cc3ccc(N)cc3nc2c1` [Proflavine Hemisulfate], the “z-score of subpopulation abundance” value is -4.5.

Take `O=C1C(N(CO)C(=O)NCO)N(CO)C(=O)N1CO` (stereo not given) [Diazolidinyl urea]: the “z-score of subpopulation abundance” value is 0.05.

In the case of `Cc1ncc([N+](=O)[O-])n1CC(O)CCl` (stereo not given) [Ornidazole], the “z-score of subpopulation abundance” value is -0.38.

As for `CC(C(=O)O)c1cccc(C(=O)c2ccccc2)c1` (stereo not given) [Ketoprofen], the “z-score of subpopulation abundance” value worked out at 0.39.

For `CCc1nc(N)nc(N)c1-c1ccc(Cl)cc1` [Pyrimethamine], the “z-score of subpopulation abundance” value was 0.

`Cc1nccn1CC1CCc2c(c3ccccc3n2C)C1=O` (stereo not given) [Ondansetron HCl]: the “z-score of subpopulation abundance” value is -0.69.

On to `CC(=O)NS(=O)(=O)c1ccc(N)cc1` [Sulfacetamide Sodium], for which the “z-score of subpopulation abundance” value is -0.24.

On to `OCc1ccccc1O[C@@H]1O[C@H](CO)[C@@H](O)[C@H](O)[C@H]1O` [Salicin], for which the “z-score of subpopulation abundance” value is -0.13.

On to `OC1(c2ccc(Cl)c(C(F)(F)F)c2)CCN(CCCC(c2ccc(F)cc2)c2ccc(F)cc2)CC1` [Penfluridol], for which the “z-score of subpopulation abundance” value stood at 0.93.

On to `COc1cc2c(cc1OC)C(=O)C(CC1CCN(Cc3ccccc3)CC1)C2` (stereo not given) [Donepezil HCl], for which the “z-score of subpopulation abundance” value is -0.1.

For `COC(=O)C1=C(C)NC(C)=C(C(=O)OC(C)(C)CN(C)CCC(c2ccccc2)c2ccccc2)C1c1cccc([N+](=O)[O-])c1` (stereo not given) [Lercanidipine], the “z-score of subpopulation abundance” value came out at 0.93.

With `Cc1c(C)c2c(c(C)c1O)CCC(C)(CCCC(C)CCCC(C)CCCC(C)C)O2` (stereo not given) [Vitamin E], the “z-score of subpopulation abundance” value is -1.19.

Take `COc1ccc2c(c1)c(CC(=O)O)c(C)n2C(=O)c1ccc(Cl)cc1` [Indomethacin]: the “z-score of subpopulation abundance” value was -0.33.

Consider `CCN(CC)C(=O)N1CCN(C)CC1` [Diethylcarbamazine citrate], for which the “z-score of subpopulation abundance” value is -0.06.

As to `C[C@@H](O)[C@H]1C(=O)N2C(C(=O)O)=C([C@H]3CCCO3)S[C@H]12` [Faropenem Sodium], the “z-score of subpopulation abundance” value amounted to 0.66.

Take `CCOC(=O)c1ccc(O)cc1` [Ethylparaben]: the “z-score of subpopulation abundance” value is -0.25.

Regarding `O=c1n(CCCN2CCN(c3cccc(Cl)c3)CC2)nc2ccccn12` [Trazodone HCl], the “z-score of subpopulation abundance” value was -0.83.

Take `Cc1onc(-c2c(F)cccc2Cl)c1C(=O)N[C@@H]1C(=O)N2[C@@H]1SC(C)(C)[C@@H]2C(=O)O` [Flucloxacillin sodium]: the “z-score of subpopulation abundance” value is -0.04.

As to `O=C(O)c1cc(-c2ccc(F)cc2F)ccc1O` [Diflunisal], the “z-score of subpopulation abundance” value was -0.75.

`CC#C[C@]1(O)CC[C@H]2[C@@H]3CCC4=CC(=O)CCC4=C3[C@@H](c3ccc(N(C)C)cc3)C[C@@]21C` [Mifepristone]: the “z-score of subpopulation abundance” value is 0.41.

For `Cc1ccnc(NS(=O)(=O)c2ccc(N)cc2)n1` [Sulfamerazine], the “z-score of subpopulation abundance” value is 0.89.

As for `Cc1c[nH]c(=O)[nH]c1=O` [Thymine], the “z-score of subpopulation abundance” value was determined as 0.71.

On to `C[C@@H](NCCCc1cccc(C(F)(F)F)c1)c1cccc2ccccc12` [Cinacalcet HCl], for which the “z-score of subpopulation abundance” value was -0.17.

Regarding `Cn1c(=O)c2c(ncn2CC2OCCO2)n(C)c1=O` [Doxofylline], the “z-score of subpopulation abundance” value was -0.64.

For `Nc1ccc(S(=O)(=O)Nc2cnc3ccccc3n2)cc1` [Sulfaquinoxaline sodium], the “z-score of subpopulation abundance” value was found to be 0.31.

In the case of `CC1(C)S[C@@H]2[C@H](NC(=O)Cc3ccccc3)C(=O)N2[C@H]1C(=O)O` [Benzathine penicilline], the “z-score of subpopulation abundance” value is -0.11.

As to `CC[N+](CC)(CC)CC` [Tetraethylammonium bromide], the “z-score of subpopulation abundance” value turned out to be 0.38.

`COc1ccc2c3c1O[C@H]1C[C@@H](O)C=C[C@@]31CCN(C)C2` [Galanthamine HBr]: the “z-score of subpopulation abundance” value amounted to 0.43.

As for `COc1ccc2[nH]c([S+]([O-])Cc3ncc(C)c(OC)c3C)nc2c1` (stereo not given) [Omeprazole Sodium], the “z-score of subpopulation abundance” value was determined as 0.43.

Turning to `NC12CC3CC(CC(C3)C1)C2` [Amantadine], the “z-score of subpopulation abundance” value is 0.22.

For `CCCCCCCCCCCCCCCCCCOP(=O)([O-])OC1CC[N+](C)(C)CC1` [Perifosine (KRX-0401)], the “z-score of subpopulation abundance” value worked out at 13.3.

Consider `O=C(O)CCC(=O)OC[C@@H](NC(=O)C(Cl)Cl)[C@H](O)c1ccc([N+](=O)[O-])cc1` [Chloramphenicol sodium succinate], for which the “z-score of subpopulation abundance” value is 1.48.

`C[C@@H](O)[C@H]1C(=O)N2C(C(=O)O)=C(SCCNC=N)C[C@H]12` [Imipenem]: the “z-score of subpopulation abundance” value is -0.62.

On to `Cc1ccc(S(=O)(=O)NC(=O)NN2CC3CCCC3C2)cc1` (stereo not given) [Gliclazide], for which the “z-score of subpopulation abundance” value is -0.52.

As to `Oc1ccc([C@H]2COc3cc(O)ccc3C2)cc1` [Equol], the “z-score of subpopulation abundance” value was determined as 0.
